# Results from PubChem BioAssay (Tox21).
# Where “and” joins values, the source holds several entries; their conditions need not be identical. Identical values can stand only once. Results filed as inconclusive are left out. A call without a number means that no potency is given here. Where a structure was tested more than once in an assay, its records may differ in their call. Calls of active or inactive are those of the source. The call rests on the fitted dose curve; in most records, active means well fitted inhibition curve with a large enough effect in the repeat runs; inconclusive means weak or mixed curves; inactive means no such curve, though single readings can be large or run the other way.
# Target: Estrogen receptor (Homo sapiens) (UniProt P03372)
# Assay: qHTS assay to identify small molecule antagonists of the estrogen receptor alpha (ER-alpha) signaling pathway using the BG1 cell line in the presence of 0.1 nM 17-beta-estradiol (AID 1259244); further: nearly all actives have a fitted effect of over 50% in size
# Details: VM7Luc4E2 (BG1) ERE-luciferase, antagonist mode, 0.1 nM E2, 22 h; series mostly up to 92.4 µM
# Description: National Center for Advancing Translational Sciences [NCATS]
# NIH Chemical Genomics Center [NCGC]
# U.S. Environmental Protection Agency [EPA]
# National Institutes of Environmental Health Sciences [NIEHS]
# National Toxicology Program [NTP]
# U.S. Food and Drug Administration [FDA]
# Estrogen receptor (ER), a member of the nuclear hormone receptor plays an important role in development, metabolic homeostasis and reproduction. Two subtypes of ER, ER-alpha and ER-beta, have similar expression patterns with some uniqueness in both types. Endocrine disrupting chemicals (EDCs) and their interactions with steroid hormone receptors like ER causes disruption of normal endocrine function. Therefore, it is important to understand the effect of environmental chemicals in ER signaling pathway. For identifying ER antagonists, VM7Luc4E2 cell line was used to screen against Tox21 compound libraries.
# VM7Luc4E2 cell line (provided by Denison MS, University of California) endogenously express full-length ER-alpha and is stably transfected with a plasmid containing four estrogen responsive elements (ERE) upstream of a luciferase reporter gene. The current screening for identification of ER-alpha inhibitors against Tox21 compound libraries used lower concentration (0.1 nM) of 17beta-Estradiol as a stimulator.
# Tox21 Assay Protocol Summary:
# VM7Luc4E2 cells were cultured in phenol red free assay medium containing 10% charcoal stripped FBS for 5 days prior to the assay. The cells were dispensed at 4,000 cells/well in 4 uL of assay medium into white wall/solid-bottom 1536-well plates (Corning Life Sciences, Corning, NY) using a Multidrop Combi (ThermoFisher Scientific, Waltham, MA) dispenser. After the assay plates were incubated at 37C and 5% CO2 for 24 hr, 23 nL of compounds dissolved in DMSO, positive controls or DMSO only was transferred to the assay plates by a Pintool station (Kalypsys, San Diego, CA). The transfer of compounds was followed by the addition of 1 uL of 0.1 nM (final concentration) agonist (17beta-Estradiol)/assay medium using a Flying Reagent Dispenser (FRD, Aurora Discovery, San Diego, CA). The plates were incubated at 37C and 5% CO2 for 22 hr. For luciferase reporter gene assay, 4 uL of ONE-Glo reagent (Promega Corporation, Madison, WI) was added to each well using the FRD and after 30 min incubation at room temperature luminescence intensity was measured using ViewLux plate reader (PerkinElmer, Shelton, CT).
# Potency means the concentration at half of the fitted maximal effect.
# Chain of Estrogen receptor (Homo sapiens) (P03372 whole entry, looked up): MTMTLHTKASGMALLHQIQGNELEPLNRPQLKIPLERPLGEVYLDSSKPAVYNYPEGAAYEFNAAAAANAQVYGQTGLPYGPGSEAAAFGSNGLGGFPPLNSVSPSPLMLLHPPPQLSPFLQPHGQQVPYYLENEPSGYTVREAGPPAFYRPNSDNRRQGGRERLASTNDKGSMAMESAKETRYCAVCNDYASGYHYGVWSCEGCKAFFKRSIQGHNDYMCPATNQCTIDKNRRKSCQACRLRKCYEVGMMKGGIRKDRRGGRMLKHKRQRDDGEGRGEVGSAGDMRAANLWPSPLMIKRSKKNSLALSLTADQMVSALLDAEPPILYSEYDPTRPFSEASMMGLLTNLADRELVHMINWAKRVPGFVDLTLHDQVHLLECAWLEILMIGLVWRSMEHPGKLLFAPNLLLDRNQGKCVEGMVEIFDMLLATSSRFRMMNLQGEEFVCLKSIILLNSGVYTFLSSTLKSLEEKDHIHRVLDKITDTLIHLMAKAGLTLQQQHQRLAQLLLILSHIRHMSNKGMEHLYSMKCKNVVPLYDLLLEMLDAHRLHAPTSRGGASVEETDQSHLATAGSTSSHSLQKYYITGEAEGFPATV
row,Structure (SMILES),Potency
1,CN(N=O)C(=O)N[C@@H]1[C@@H](O)[C@H](O)[C@@H](CO)O[C@@H]1O,inactive
2,C=CCc1ccc(O)c(OC)c1,inactive
3,CN(C)C(=O)Nc1ccc(Cl)c(Cl)c1,inactive
4,CCCCCCCC(=O)OCC(COC(=O)CCCCCCC)OC(=O)CCCCCCC,inactive
5,Nc1ccc([N+](=O)[O-])cc1O,inactive
6,NC1CCCCC1,inactive
7,O=c1[nH]cc(F)c(=O)[nH]1,12.7 µM (active) and inactive
8,C=C(C)C(=O)OCC(C)O (stereo not given),inactive
9,O=CC(=O)c1ccccc1,inactive
10,COc1ccc(C(Cl)=C(c2ccc(OC)cc2)c2ccc(OC)cc2)cc1,2.72 µM (active) and 7.7 µM (active) and 2.11 µM (active)
11,CN1[C@@H]2CC(OC(=O)[C@H](CO)c3ccccc3)C[C@H]1[C@@H]1O[C@@H]12 (stereo not given in full),inactive
12,O=C(O)c1ccccc1,inactive
13,NS(=O)(=O)c1cc2c(cc1Cl)NCNS2(=O)=O,inactive
14,O=C(Nc1ncc([N+](=O)[O-])s1)c1cccs1,inactive
15,NC(CO)(CO)CO,inactive
16,NC(=O)c1cccnc1,inactive
17,O=S1(=O)OC(c2ccc(O)cc2)(c2ccc(O)cc2)c2ccccc21,61.1 µM (active) and inactive
18,Cc1ncc([N+](=O)[O-])n1C,inactive
19,Cc1ncc([N+](=O)[O-])n1CCO,inactive
20,Cc1c(C(=O)O)c(O)cc2c1C(=O)c1c(O)c([C@@H]3O[C@H](CO)[C@@H](O)[C@H](O)[C@H]3O)c(O)c(O)c1C2=O,inactive

row,Structure (SMILES),Potency
1,COc1ccc2c(c1)c(CC(=O)O)c(C)n2C(=O)c1ccc(Cl)cc1,inactive
2,CCN(CC)C(=O)c1cccc(C)c1,inactive
3,CC12CCC(CC1)C(C)(C)O2,inactive
4,O=C1OC2(c3ccccc31)c1cc(Br)c(O)c(Br)c1Oc1c2cc(Br)c(O)c1Br,inactive
5,NC(=O)n1c(O)c(C(=O)c2cccs2)c2cc(Cl)ccc21,13.3 µM (active)
6,O=c1[nH]cnc2c1ncn2[C@H]1CC[C@@H](CO)O1,inactive
7,CCc1nc(N)nc(N)c1-c1ccc(Cl)cc1,31.1 µM (active) and 48.6 µM (active)
8,CCOC(N)=O,inactive
9,CCCc1cc(=O)[nH]c(=S)[nH]1,inactive
10,CS(=O)(=O)OCCCCOS(C)(=O)=O,inactive
11,COc1cccc(O)c1O,inactive
12,Cc1cccc(C)c1,inactive
13,CN1CCc2cccc3c2[C@H]1Cc1ccc(O)c(O)c1-3,49.1 µM (active) and 11.9 µM (active)
14,CC(=O)CCC(=O)O,inactive
15,Nc1ccc2c(c1)CN1C(=O)c3ccccc3C1=N2,3.26 µM (active)
16,CC(C)C(=O)Nc1ccc([N+](=O)[O-])c(C(F)(F)F)c1,56 µM (active) and 48.6 µM (active) and 29.8 µM (active)
17,COc1ccc2cc(S(=O)(=O)N[C@H](CC(=O)N[C@H](Cc3ccc(CN4[C@H](C)CCC[C@@H]4C)cc3)C(=O)N(C)C(C)C)c3ccc4c(c3)OCO4)ccc2c1,51.6 µM (active)
18,Cc1cc(=O)oc2cc(O)ccc12,inactive
19,CN(C)CCOC(c1ccccc1)c1ccccc1,inactive
20,CCOc1ccc(NC(C)=O)cc1,inactive
